Counter-ions that a name gives are not always drawn.

The values that follow come from the supplement of paper PMC10127200.

Holding throughout (assay): Euclidean distance of Cell Painting phenotypic profile (signed KS, 77 features) to DMSO centroid (dimensionless distance); 5 or 10 uM (library dependent); higher = stronger phenotypic change vs DMSO (phenoactivity)
Common to all, as to settings: 48 h

One experiment concerns 786-O. In short, it runs like this:
(§1)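 Phenoactivity is computed as Euclidean distance to the median vehicle profile. The profiles, drawn from 77 Harmony features scored as signed Kolmogorov-Smirnov statistics versus same-plate vehicle wells, were corrected for plate position, correlation-weighted and replicate-averaged at the top dose. Stained cells were imaged confocally at 20X (9 fields/well) after 48 h with library compounds at 10 or 5 uM, 0.1% DMSO final, in five cancer lines and a healthy fibroblast line.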

The subject of another experiment is A549. The procedure, abridged:
as §1

In another experiment the test system is DU145. The procedure, abridged:
as §1

For another experiment, the system named is FB. In short, it runs like this:
as §1

For the next experiment, the system named is HEPG2. In short, it runs like this: as §1
The next experiment has as its system OVCAR4. The procedure, abridged:
as §1

Turning to `CC(C)(O)CC(=O)NCCn1ccc2ncnc(Nc3ccc(Oc4cccc(C(F)(F)F)c4)c(Cl)c3)c21`, the Euclidean distance with 786-O worked out at 1.98; in the experiment on A549, 2.02; with DU145 it was 1.57; in the experiment on FB it was 1.52; in the experiment with HEPG2, 1; in the experiment on OVCAR4, 1.73.
Take `CN1CCc2c(c3ccccc3n2Cc2ccccc2)C1` [Mebhydrolin napadisylate]: the Euclidean distance amounted to 1.27 in the experiment on 786-O; 1.06 in the experiment on A549; 0.544 in the experiment with DU145; 1.03 in the experiment on FB; 1.31 in the experiment with HEPG2; 1.49 with OVCAR4.
In the case of `Nc1ccc(S(=O)(=O)Nc2cnc3ccccc3n2)cc1` [Sulfaquinoxaline sodium], the Euclidean distance with 786-O was found to be 0.778; in the experiment on A549 it was 0.727; in the experiment with DU145 it was 1.65; in the experiment with FB, 1.36; with HEPG2 it was 0.697; with OVCAR4, 0.684.
Take `O=C1NC(=O)C(=Cc2ccc(-c3ccc(F)cc3)o2)S1` (stereo in doubt): the Euclidean distance with 786-O turned out to be 1.04; in the experiment with A549, 0.938; in the experiment on DU145, 1.43; with FB, 1.29; in the experiment on HEPG2 it was 0.808; in the experiment on OVCAR4, 1.33.
Turning to `Cc1cccc(Nc2ccncc2S(=O)(=O)NC(=O)NC(C)C)c1` [Torsemide], the Euclidean distance with 786-O came out at 0.608; in the experiment on A549 it was 0.66; with DU145, 0.572; in the experiment with FB it was 0.798; in the experiment with HEPG2, 0.917; in the experiment on OVCAR4, 0.866.
For the compound `C1CCN2C[C@@H]3C[C@@H](CN4CCCC[C@@H]34)[C@H]2C1` [(-)-Sparteine Sulfate], the Euclidean distance with 786-O was 0.93; in the experiment with A549, 0.957; in the experiment with DU145, 0.846; with FB it was 1.03; with HEPG2 it was 0.474; in the experiment on OVCAR4, 1.04.
Consider `O=C(O)C1(c2ccc(-c3ccc(Cl)c(Cl)c3)c(F)c2)CC1`, for which the Euclidean distance in the experiment on 786-O was found to be 0.785; in the experiment with A549, 1.02; in the experiment on DU145, 1.42; in the experiment on FB it was 1.35; with HEPG2 it was 1.17; in the experiment on OVCAR4, 1.72.
Turning to `CNCCCC12CCC(c3ccccc31)c1ccccc12` [Maprotiline HCl], the Euclidean distance was 0.958 in the experiment on 786-O; 1.1 with A549; 1.11 with DU145; 2.09 in the experiment on FB; 1.53 in the experiment with HEPG2; 0.98 in the experiment with OVCAR4.
Turning to `CC(=O)OCC(CCn1cnc2cnc(N)nc21)COC(C)=O` [Famciclovir], the Euclidean distance turned out to be 1 in the experiment with 786-O; 0.742 in the experiment with A549; 0.892 in the experiment with DU145; 0.846 in the experiment on FB; 0.598 in the experiment with HEPG2; 1.57 with OVCAR4.
Consider `CCN(CC)C(=O)C1(c2ccccc2)CC1CN` (centres undefined) [Milnacipran HCl], for which the Euclidean distance with 786-O is 1.2; in the experiment on A549, 1.04; with DU145, 0.974; with FB, 1.14; in the experiment on HEPG2 it was 0.468; in the experiment with OVCAR4, 0.854.
Regarding `CCCCCCCCCCC[C@@H](C[C@@H]1OC(=O)[C@H]1CCCCCC)OC(=O)[C@H](CC(C)C)NC=O` [Orlistat], the Euclidean distance in the experiment on 786-O turned out to be 1.47; in the experiment on A549, 1.11; with DU145 it was 0.901; with FB, 1.42; in the experiment with HEPG2, 1.12; with OVCAR4, 0.935.
As for `CCS(=O)(=O)N1CC(CC#N)(n2cc(-c3ncnc4[nH]ccc34)cn2)C1`, the Euclidean distance in the experiment with 786-O was 1.86; in the experiment on A549, 0.875; with DU145, 1.45; with FB, 1.57; with HEPG2, 0.589; in the experiment on OVCAR4 it was 0.899.
On to `CCC1(c2c[nH]cn2)Cc2ccccc2C1` [Atipamezole], for which the Euclidean distance worked out at 0.467 in the experiment on 786-O; 0.642 with A549; 0.626 in the experiment on DU145; 0.848 in the experiment with FB; 0.484 with HEPG2; 0.675 in the experiment with OVCAR4.
Take `CNC(CC(=O)O)C(=O)O` [NMDA (N-Methyl-D-aspartic acid)]: the Euclidean distance with 786-O was 0.691; in the experiment with A549, 1.26; in the experiment on DU145 it was 0.677; in the experiment with FB, 0.867; in the experiment with HEPG2, 0.901; in the experiment on OVCAR4, 0.706.
Take `N=C(N)NC(=N)N1CCOCC1` [Moroxydine HCl]: the Euclidean distance stood at 1.5 with 786-O; 0.937 with A549; 1.25 with DU145; 0.666 with FB; 0.422 in the experiment on HEPG2; 1.22 in the experiment on OVCAR4.
With `CC(C)(CO)[C@@H](O)C(=O)NCCCO` [D panthenol], the Euclidean distance with 786-O was 1.37; in the experiment with A549 it was 0.791; in the experiment on DU145, 0.819; in the experiment on FB, 1.14; with HEPG2, 0.659; with OVCAR4, 1.64.
With `CCN[C@H]1C[C@H](C)S(=O)(=O)c2sc(S(N)(=O)=O)cc21` [Dorzolamide HCl], the Euclidean distance with 786-O stood at 1.17; with A549, 0.786; with DU145 it was 1.03; with FB, 1.31; in the experiment on HEPG2, 1.06; in the experiment on OVCAR4, 1.09.
For `CCCCOc1ccc(C(=O)CCN2CCCCC2)cc1` [Dyclonine HCl], the Euclidean distance in the experiment on 786-O was 1.45; in the experiment with A549, 0.937; in the experiment on DU145 it was 1.42; in the experiment on FB, 0.997; in the experiment with HEPG2, 1.96; with OVCAR4, 0.828.
With `CCC(=O)OCC(=O)[C@@]1(OC(=O)CC)[C@@H](C)C[C@H]2[C@@H]3CCC4=CC(=O)C=C[C@]4(C)[C@@]3(F)[C@@H](O)C[C@@]21C` [Betamethasone Dipropionate], the Euclidean distance in the experiment on 786-O was 1.67; with A549, 2.06; in the experiment on DU145, 2.69; in the experiment with FB, 2.18; in the experiment on HEPG2, 0.697; in the experiment with OVCAR4 it was 1.59.
In the case of `COc1cc2nc(N3CCN(C(=O)C4COc5ccccc5O4)CC3)nc(N)c2cc1OC` (centres undefined) [Doxazosin], the Euclidean distance is 1.52 in the experiment with 786-O; 1.28 with A549; 1.55 in the experiment with DU145; 0.683 in the experiment with FB; 0.609 in the experiment on HEPG2; 1.18 with OVCAR4.
With `C=CC1=C(C(=O)O)N2C(=O)[C@@H](NC(=O)/C(=N\OCC(=O)O)c3csc(N)n3)[C@H]2SC1` [Cefixime], the Euclidean distance with 786-O was determined as 1.35; with A549, 0.916; with DU145, 0.778; in the experiment with FB it was 1.38; with HEPG2, 0.6; in the experiment on OVCAR4 it was 1.73.
For `Cc1cc(C(C)(C)C)c(O)c(C(C)(C)C)c1` [Butylated hydroxytoluene], the Euclidean distance was found to be 0.873 in the experiment on 786-O; 0.945 in the experiment with A549; 0.885 with DU145; 0.657 with FB; 1.03 in the experiment with HEPG2; 0.752 in the experiment with OVCAR4.
Turning to `Cc1cc(C(=O)NOCCO)c(Nc2ccc(I)cc2F)n(C)c1=O`, the Euclidean distance in the experiment on 786-O turned out to be 2.89; in the experiment with A549, 2.95; in the experiment with DU145, 2.82; with FB it was 4.35; in the experiment with HEPG2, 1.48; in the experiment on OVCAR4, 1.72.
With `O=C(O)/C=C/c1ccc(Cn2ccnc2)cc1` [Ozagrel], the Euclidean distance with 786-O was found to be 1.04; with A549, 0.773; in the experiment on DU145, 1.51; in the experiment on FB, 0.921; in the experiment on HEPG2 it was 0.736; with OVCAR4 it was 1.43.
